# Data reported in PubChem BioAssay (NCI).
# This is part of a sample that, as a whole, favours compounds with a hit. Of some 79,000 tested, about 15% had one in any assay. A number with no mark means an inactive call. Active and inactive are the calls of the source. Cut-off read from the data, not from the text of the source: active = growth inhibition above about 70%; inactive = the rest.
# Columns and labels:
# [1] = NCI Yeast Anticancer Drug Screen. Data for the rad52 strain (AID 147);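 note: 0% = growth of vehicle-treated control cultures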; conditions: S. cerevisiae rad52 mutant growth inhibition, stronger effect = higher value
# Procedure, shortened: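 Read-out: growth inhibition versus vehicle-treated controls. Cells were a DNA repair-deficient yeast strain treated with compounds.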
# [2] = NCI Yeast Anticancer Drug Screen. Data for the wt1 strain (AID 149);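 note: 0% = growth of vehicle-treated wt1 cultures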; conditions: S. cerevisiae wt1 strain (SPY 50644) growth inhibition, stronger effect = higher value
# Procedure, shortened: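 Each compound is tested on wt1 yeast and the loss of growth versus vehicle gives the inhibition value.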
# [3] = NCI Yeast Anticancer Drug Screen. Data for the rad50EPP+ strain (AID 151);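 note: 0% = growth of vehicle-treated control cultures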; conditions: S. cerevisiae rad50 mutant strain, stronger effect = higher value
# Procedure, shortened: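 Growth inhibition read against vehicle controls in rad50EPP+ yeast, a strain altered in DNA damage repair, after compound exposure.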
# [4] = NCI Yeast Anticancer Drug Screen. Data for the mgt1 strain (AID 153); conditions: S. cerevisiae mgt1 mutant growth inhibition, stronger effect = higher value
# Procedure, shortened: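 mgt1 yeast grown with test compound; read-out is growth inhibition versus vehicle-treated cultures.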
# [5] = NCI Yeast Anticancer Drug Screen. Data for the rad50 strain (AID 155);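 note: 0% = growth of vehicle-only cultures of the same strain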; conditions: S. cerevisiae rad50 strain growth inhibition, stronger effect = higher value
# Procedure, shortened: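 Vehicle-treated cultures provide the reference for the growth inhibition reported for compound-exposed, repair-deficient yeast.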
# [6] = NCI Yeast Anticancer Drug Screen. Data for the mec2-1 strain (AID 157); conditions: S. cerevisiae mec2-1 strain, stronger effect = higher value
# Procedure, shortened: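 Yeast mec2-1 mutant treated with compound. Readout: growth inhibition vs vehicle controls.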
# [7] = NCI Yeast Anticancer Drug Screen. Data for the rad14 strain (AID 159);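 note: 0% = growth of vehicle-treated control cultures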; conditions: S. cerevisiae rad14 strain growth inhibition, stronger effect = higher value
# Procedure, shortened: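 Inhibition of growth is reported for a repair-deficient yeast mutant following compound treatment, calculated relative to cultures that received vehicle.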
# [8] = NCI Yeast Anticancer Drug Screen. Data for the sgs1 mgt1 strain (AID 161);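 note: 0% = growth of cultures given vehicle only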; conditions: S. cerevisiae sgs1 mgt1 strain, stronger effect = higher value
# Procedure, shortened: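 Test agents were incubated with a DNA-repair-mutant yeast strain. Growth was then read and compared against vehicle-treated controls.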
# [9] = NCI Yeast Anticancer Drug Screen. Data for the CLN2oe strain (AID 163);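 note: 0% = growth of vehicle-only control cultures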; conditions: S. cerevisiae CLN2oe strain, stronger effect = higher value
# Procedure, shortened: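 Read-out: yeast growth inhibition, expressed relative to vehicle-only controls. The strain bears an engineered cell-cycle alteration.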
# [10] = NCI Yeast Anticancer Drug Screen. Data for the cln2 rad14 strain (AID 165);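 note: 0% = growth equal to vehicle treated cultures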; conditions: S. cerevisiae cln2 rad14 strain, stronger effect = higher value
# Procedure, shortened: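 cln2 rad14 yeast strain; compound exposure; growth inhibition read vs vehicle controls.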
# [11] = NCI Yeast Anticancer Drug Screen. Data for the bub3 strain (AID 167); conditions: S. cerevisiae bub3 mutant strain, stronger effect = higher value
# Procedure, shortened: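 Mutant yeast screening strain plus compound; vehicle-treated cultures serve as the 0% inhibition reference.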
# [12] = NCI Yeast Anticancer Drug Screen. Data for the wt2 strain (AID 169); conditions: S. cerevisiae wt2 strain growth inhibition, stronger effect = higher value
# Procedure, shortened: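 Read-out: growth inhibition versus vehicle-treated control cultures after compound exposure of the yeast strain.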
# [13] = NCI Yeast Anticancer Drug Screen. Data for the mlh1 strain (AID 171);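 note: 0% = growth of vehicle-treated control cultures of the same strain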; conditions: S. cerevisiae mlh1 strain growth inhibition, stronger effect = higher value
# Procedure, shortened: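 Read-out: growth inhibition versus vehicle controls. Strain: engineered yeast with a defined DNA repair or cell cycle defect, compound-treated.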
# [14] = NCI Yeast Anticancer Drug Screen. Data for the sgs1 strain (AID 173);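 note: 0% = growth of vehicle-only control cultures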; conditions: S. cerevisiae sgs1 mutant, stronger effect = higher value
# Procedure, shortened: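 Read-out: yeast growth inhibition relative to vehicle controls, following compound exposure of a strain with a defined DNA repair/cell cycle alteration.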
# [15] = NCI Yeast Anticancer Drug Screen. Data for the mlh1 rad18 strain (AID 175); conditions: S. cerevisiae mlh1 rad18 strain growth inhibition, stronger effect = higher value
# Procedure, shortened: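 Yeast w/ defined DNA-repair lesions; compound exposure; growth vs vehicle controls → % inhibition.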
# [16] = NCI Yeast Anticancer Drug Screen. Data for the rad18 strain (AID 177); conditions: S. cerevisiae rad18 mutant growth inhibition, stronger effect = higher value
# Procedure, shortened: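 Readout: growth inhibition vs vehicle controls. Cells: genetically altered yeast strain, DNA repair defect.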
# [17] = at 5.0 µM (retest, dose inferred, filed as 0.5)
# [18] = at 50.0 µM (retest, dose inferred, filed as 5.0)
structure (smiles),measurement,setting,value
COc1cc2ccc(/C=C\[N+](=O)[O-])cc2cc1OC,growth inhibition,[1]; at 1.2 µM,1%
same,growth inhibition,[1]; at 3.7 µM,13%
same,growth inhibition,[1]; at 11.0 µM,70% (active)
same,growth inhibition,[1]; at 33.0 µM,97% (active)
same,growth inhibition,[1]; at 100.0 µM,94% (active)
same,growth inhibition,[2]; at 1.2 µM,-24%
same,growth inhibition,[2]; at 3.7 µM,-25%
same,growth inhibition,[2]; at 11.0 µM,-37%
same,growth inhibition,[2]; at 33.0 µM,98% (active)
same,growth inhibition,[2]; at 100.0 µM,96% (active)
same,growth inhibition,[3]; at 1.2 µM,18%
same,growth inhibition,[3]; at 3.7 µM,39%
same,growth inhibition,[3]; at 11.0 µM,83% (active)
same,growth inhibition,[3]; at 33.0 µM,98% (active)
same,growth inhibition,[3]; at 100.0 µM,96% (active)
same,growth inhibition,[4]; at 1.2 µM,-18%
same,growth inhibition,[4]; at 3.7 µM,-23%
same,growth inhibition,[4]; at 11.0 µM,24%
same,growth inhibition,[4]; at 33.0 µM,97% (active)
same,growth inhibition,[4]; at 100.0 µM,95% (active)
same,growth inhibition,[5]; at 1.2 µM,-5%
same,growth inhibition,[5]; at 3.7 µM,26%
same,growth inhibition,[5]; [17],44%
same,growth inhibition,[5]; at 11.0 µM,51%
same,growth inhibition,[5]; at 33.0 µM,96% (active)
same,growth inhibition,[5]; [18],99% (active)
same,growth inhibition,[5]; at 50.0 µM,91% (active)
same,growth inhibition,[5]; at 100.0 µM,94% (active)
same,growth inhibition,[6]; at 1.2 µM,10%
same,growth inhibition,[6]; at 3.7 µM,-34%
same,growth inhibition,[6]; [17],29%
same,growth inhibition,[6]; at 11.0 µM,38%
same,growth inhibition,[6]; at 33.0 µM,97% (active)
same,growth inhibition,[6]; [18],99% (active)
same,growth inhibition,[6]; at 50.0 µM,90.5% (active)
same,growth inhibition,[6]; at 100.0 µM,95% (active)
same,growth inhibition,[7]; at 1.2 µM,-26%
same,growth inhibition,[7]; at 3.7 µM,-39%
same,growth inhibition,[7]; at 11.0 µM,-18%
same,growth inhibition,[7]; at 33.0 µM,97% (active)
same,growth inhibition,[7]; at 100.0 µM,95% (active)
same,growth inhibition,[8]; [17],11%
same,growth inhibition,[8]; [18],85% (active)
same,growth inhibition,[8]; at 50.0 µM,90.7% (active)
same,growth inhibition,[9]; at 1.2 µM,12%
same,growth inhibition,[9]; at 3.7 µM,0%
same,growth inhibition,[9]; at 11.0 µM,-4%
same,growth inhibition,[9]; at 33.0 µM,91% (active)
same,growth inhibition,[9]; at 100.0 µM,95% (active)
same,growth inhibition,[10]; [17],-14%
same,growth inhibition,[10]; [18],-25%
same,growth inhibition,[10]; at 50.0 µM,86.1% (active)
same,growth inhibition,[11]; at 1.2 µM,-30%
same,growth inhibition,[11]; at 3.7 µM,-21%
same,growth inhibition,[11]; [17],17%
same,growth inhibition,[11]; at 11.0 µM,-22%
same,growth inhibition,[11]; at 33.0 µM,85% (active)
same,growth inhibition,[11]; [18],53%
same,growth inhibition,[11]; at 50.0 µM,91.9% (active)
same,growth inhibition,[11]; at 100.0 µM,95% (active)
same,growth inhibition,[12]; at 1.2 µM,-14%
same,growth inhibition,[12]; at 3.7 µM,4%
same,growth inhibition,[12]; at 11.0 µM,22%
same,growth inhibition,[12]; at 33.0 µM,98% (active)
same,growth inhibition,[12]; at 100.0 µM,97% (active)
same,growth inhibition,[13]; at 1.2 µM,-36%
same,growth inhibition,[13]; at 3.7 µM,-36%
same,growth inhibition,[13]; at 11.0 µM,19%
same,growth inhibition,[13]; at 33.0 µM,98% (active)
same,growth inhibition,[13]; at 100.0 µM,97% (active)
same,growth inhibition,[14]; at 1.2 µM,-4%
same,growth inhibition,[14]; at 3.7 µM,16%
same,growth inhibition,[14]; at 11.0 µM,47%
same,growth inhibition,[14]; at 33.0 µM,98% (active)
same,growth inhibition,[14]; at 100.0 µM,97% (active)
same,growth inhibition,[15]; [17],45%
same,growth inhibition,[15]; [18],98% (active)
same,growth inhibition,[15]; at 50.0 µM,92.3% (active)
same,growth inhibition,[16]; at 1.2 µM,-17%
same,growth inhibition,[16]; at 3.7 µM,-33%
same,growth inhibition,[16]; at 11.0 µM,18%
same,growth inhibition,[16]; at 33.0 µM,97% (active)
same,growth inhibition,[16]; at 100.0 µM,93% (active)
Cn1ccnc1Oc1ccc(Cl)cc1,growth inhibition,[1]; at 1.2 µM,-7%
same,growth inhibition,[1]; at 3.7 µM,-11%
same,growth inhibition,[1]; at 11.0 µM,7%
same,growth inhibition,[1]; at 33.0 µM,61%
same,growth inhibition,[1]; at 100.0 µM,97% (active)
same,growth inhibition,[2]; at 1.2 µM,1%
same,growth inhibition,[2]; at 3.7 µM,5%
same,growth inhibition,[2]; at 11.0 µM,22%
same,growth inhibition,[2]; at 33.0 µM,50%
same,growth inhibition,[2]; at 100.0 µM,97% (active)
same,growth inhibition,[3]; at 1.2 µM,-5%
same,growth inhibition,[3]; at 3.7 µM,-22%
same,growth inhibition,[3]; at 11.0 µM,0%
same,growth inhibition,[3]; at 33.0 µM,30%
same,growth inhibition,[3]; at 100.0 µM,37%
same,growth inhibition,[4]; at 1.2 µM,-4%
same,growth inhibition,[4]; at 3.7 µM,-5%
same,growth inhibition,[4]; at 11.0 µM,0%
same,growth inhibition,[4]; at 33.0 µM,15%
same,growth inhibition,[4]; at 100.0 µM,98% (active)
same,growth inhibition,[5]; at 1.2 µM,-9%
same,growth inhibition,[5]; at 3.7 µM,-9%
same,growth inhibition,[5]; [17],-121%
same,growth inhibition,[5]; at 11.0 µM,3%
same,growth inhibition,[5]; at 33.0 µM,76% (active)
same,growth inhibition,[5]; [18],83% (active)
same,growth inhibition,[5]; at 50.0 µM,81.2% (active)
same,growth inhibition,[5]; at 100.0 µM,97% (active)
same,growth inhibition,[6]; at 1.2 µM,-2%
same,growth inhibition,[6]; at 3.7 µM,0%
